Screening results deposited in PubChem by National Center for Advancing Translational Sciences (NCATS).
This excerpt belongs to a sample that is enriched for hits.
FBPA Giardia inh: qHTS Assay for Inhibitors of Fructose-1,6-bisphosphate Aldolase from Giardia Lamblia; A8B2U2; purified Giardia FBPA; Potency, µM (top dose mostly 59.6 µM), usual class: inhibitors; 290,000 tested, 0.71% active; AID 2451, 2010; further: nearly all actives have a fitted effect of over 55% in size
Target sequence (A8B2U2 whole entry, looked up): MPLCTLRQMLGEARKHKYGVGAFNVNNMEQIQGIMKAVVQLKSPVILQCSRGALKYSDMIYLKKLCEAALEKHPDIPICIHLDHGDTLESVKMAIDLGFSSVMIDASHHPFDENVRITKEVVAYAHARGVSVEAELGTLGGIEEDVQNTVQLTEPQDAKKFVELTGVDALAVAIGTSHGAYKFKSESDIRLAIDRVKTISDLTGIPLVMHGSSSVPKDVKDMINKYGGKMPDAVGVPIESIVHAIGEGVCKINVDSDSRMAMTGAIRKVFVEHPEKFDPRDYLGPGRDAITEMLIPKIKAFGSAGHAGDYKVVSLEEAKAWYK
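Giardia FBPA (40 nM reagent) was preincubated 10 min at RT with compound (up to 57.5 uM final), then substrate plus GAPDH/TPI/NAD/arsenate coupling system with diaphorase/resazurin was added; resorufin fluorescence (525/598 nm) was read after 20 min.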
RE007 growth inh: qHTS Assay for Inhibitors of the HIV-1 protein Vpr | Potency, µM (titrated, usually from 92.2 µM), hits mostly inhibitors | 360,000 tested, 0.21% active | S. pombe RE007 Vpr strain, BacTiter-Glo ATP luminescence, 24 h; active means well fitted falling curve with a large enough effect; inconclusive means small, poorly fitted or top-dose-only effect; inactive means no such curve, though single readings can be large or run the other way; further: nearly all actives have a fitted effect of over 50% in size
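Fission yeast strain RE007, carrying one chromosomally integrated HIV-1 vpr copy, was seeded at OD 0.01 in PMG+AL medium with 23 nL pinned compound. After 24 h at 30 °C and 99% humidity, viability was read by BacTiter-Glo luminescence.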
Tb PYK inh: qHTS of Trypanosoma Brucei Inhibitors. TbPYK enzyme, Kinase-Glo Plus ATP luminescence, 45 min. Potency, µM (top dose mostly 76.8 µM), usual class: inhibitors. pyruvate kinase (Trypanosoma brucei), Q57TT1. AID 624173, 2012. 410,000 tested, 0.12% active; further: nearly all actives have a fitted effect of over 50% in size
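Readout: single end-point luminescence (Kinase-Glo Plus, 10 min). Reaction conditions were TbPYK/substrate plus 130 uM ADP, 45 min at RT, pH 7.2 TEA buffer. No-enzyme wells served as controls, and data were normalized before concentration-response fitting.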
CHX counter: Cycloheximide Counterscreen for Small Molecule Inhibitors of Shiga Toxin; cell reporter, cycloheximide protein synthesis inhibition counterscreen; max response, %; 300,000 tested, 12% active; AID 2314, 2010; in the data active means max response mostly above about 13%, no sharp cut-off; inactive means mostly below about 14%; further: read at 38.3 µM for the half of the compounds with a filed dose
LmPK inhibitor: qHTS Assay for Inhibitors of Leishmania Mexicana Pyruvate Kinase (LmPK); 290,000 tested, 0.37% active; Potency, µM (series often up to 57.5 µM), usual class: inhibitors; purified LmPK, Kinase-Glo ATP luminescence, 1 h; Q27686
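0.1 nM LmPK, 0.5 mM PEP, 0.1 mM ADP; 50 mM imidazole pH 7.2, 7 mM MgCl2, 50 mM KCl; 1 h RT. Kinase-Glo luminescence readout, normalized to no-enzyme (full inhibition) and uninhibited wells.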
Shiga toxin inh: A qHTS for Small Molecule Inhibitors of Shiga Toxin | Vero cells, Shiga toxin protein synthesis inhibition reporter | inhibition, % at 38.7 µM | 290,000 tested, 9.2% active; in the data active means inhibition mostly above about 28%, no sharp cut-off; inactive means mostly below about 43%
Of the large screens only hits and unclear results are named; the others gave an inactive call. Unless noted, the call rests on the fitted dose curve; in most records, active means well fitted curve in the direction sought with a large enough effect; inconclusive means small, poorly fitted or top-dose-only effect, or another doubt; inactive means no such curve, though single readings can be large; an effect the other way counts as inactive or inconclusive.

CCOC(=O)c1oc2nc(C)c3c(c2c1N)CC(C)(C)OC3	Tb PYK inh inconclusive
CCCCN(CC)CCNC(=O)C1CCCN(c2ncnc3onc(C)c23)C1 (configuration not stated)	none (no result: FBPA Giardia inh, RE007 growth inh, CHX counter, LmPK inhibitor, Shiga toxin inh)
Nc1nc(-c2cccnc2)nc2sc3c(c12)CCCC3	CHX counter 31
Cc1ccc(/C(O)=C/c2nc3ccccc3oc2=O)cc1	RE007 growth inh inconclusive, CHX counter 32, LmPK inhibitor inconclusive, Shiga toxin inh 68
CC(C)OCCCNC(=O)c1nn(C)c2c1CSc1ccccc1-2	none (no result: FBPA Giardia inh, RE007 growth inh, CHX counter, LmPK inhibitor, Shiga toxin inh)
Cc1ccc(NS(=O)(=O)c2ccc(C(=O)N3CCCCCCC3)cc2)cc1	CHX counter 41, Shiga toxin inh 99 (no result: FBPA Giardia inh)
COc1ccc(CC(=O)Nc2cccc(-c3cn4ccccc4n3)c2)cc1	CHX counter 46, Shiga toxin inh active
Cc1ccccc1NC(=O)CSc1nccn1C	none (no result: FBPA Giardia inh, RE007 growth inh, CHX counter, LmPK inhibitor, Shiga toxin inh)
COc1ccccc1CN1CC(C(=O)NCCc2ccccc2Cl)CCC1=O (configuration not stated)	CHX counter 38.1, Shiga toxin inh 59.4
Cn1ccnc1-c1nnn(-c2ccc(Cl)c(Cl)c2)n1	none (no result: FBPA Giardia inh, CHX counter, LmPK inhibitor, Shiga toxin inh)
CC(C)c1nc(SCC(=O)c2ccc(F)cc2)c2ccccc2n1	CHX counter 20
CC(=O)c1ccc(NC(=O)C2Cc3ccccc3CN2C(=O)c2ccccc2)cc1 (configuration not stated)	CHX counter 11, Shiga toxin inh 41
CCc1ccc(-c2ccc3nnc(SC)n3n2)cc1	CHX counter 22
COc1cccc(-c2ccc3ncnc(Nc4ccccc4)c3c2)c1	none (no result: RE007 growth inh, Tb PYK inh, CHX counter, LmPK inhibitor, Shiga toxin inh)
Cn1c(CNc2ccc(O)cc2)nc2ccccc21	FBPA Giardia inh inconclusive, CHX counter 19, Shiga toxin inh 75
CC1=C(C(=O)Nc2ccc(C)cc2)C(c2cccs2)NC(=S)N1 (configuration not stated)	CHX counter 19
OC[C@H]1O[C@@H](n2cnc3c(Nc4ccccc4)ncnc32)[C@H](O)[C@@H]1O	Shiga toxin inh 107.8
CCN(CC)CCN1C(=O)C(=O)/C(=C(/O)c2ccc(OC(C)C)cc2)C1c1cccs1 (configuration not stated)	CHX counter 45, Shiga toxin inh 85
O=C(Nc1ccn(Cc2ccccc2F)n1)c1ccc(COc2cccc(Br)c2)cc1	CHX counter 54, Shiga toxin inh 71
O=C(O)c1cc(-c2c[nH]c3ccccc23)nc2cc3ccccc3cc12	CHX counter 36, Shiga toxin inh 67 (no result: RE007 growth inh, Tb PYK inh)
CC(C(=O)N1CCN(C(=O)c2ccco2)CC1)n1sc2ccccc2c1=O (configuration not stated)	none
CCN(CC)c1ccc(C(=O)Nn2cnc3ccccc3c2=O)cc1	CHX counter 35.0, Shiga toxin inh 75.8
CN(CC(=O)NCc1ccccc1F)S(=O)(=O)c1ccc(Cl)cc1	none
COCCN1C(=O)C(CC(=O)Nc2ccccc2)SC1=Nc1ccc(OC)cc1 (configuration not stated)	none
COc1ccccc1NC(=O)CSc1ccc(-c2ccccn2)nn1	CHX counter 13 (no result: FBPA Giardia inh)
CCS(=O)(=O)N1CCC(c2nc(-c3ccc(C)cc3)no2)CC1	CHX counter 55.4, Shiga toxin inh 74.0
O=C(COC(=O)c1ccccc1Br)Nc1ccccc1F	CHX counter 55.1, Shiga toxin inh 56.9
O=C(c1cc(C(F)(F)F)cc(C(F)(F)F)c1)N1CCC2(CC1)CCN(c1ncccn1)CC2	none (no result: RE007 growth inh, CHX counter, LmPK inhibitor, Shiga toxin inh)
COC(=O)c1c(-c2ccc(F)cc2)csc1NC(=O)C1CCCO1 (configuration not stated)	CHX counter 26.3
C[C@@H]1CN([C@H](C)CO)C(=O)CCCn2nncc2CO[C@@H]1CN(C)S(=O)(=O)c1ccc2c(c1)OCCCO2	none (no result: FBPA Giardia inh, CHX counter, LmPK inhibitor, Shiga toxin inh)
CC(=O)N1CCCc2cc(S(=O)(=O)N(C)CC(=O)Nc3cccc(Cl)c3C)ccc21	none (no result: FBPA Giardia inh, RE007 growth inh, CHX counter, LmPK inhibitor, Shiga toxin inh)
COc1cc(NC(=O)Cn2ccc3ccccc3c2=O)cc(OC)c1OC	none (no result: FBPA Giardia inh, RE007 growth inh, CHX counter, LmPK inhibitor, Shiga toxin inh)
COC(C(=O)N1CCC(CCC(=O)Nc2ccccc2)CC1)c1ccccc1 (configuration not stated)	CHX counter 36.8, Shiga toxin inh 47.7 (no result: FBPA Giardia inh)
COc1ccc(C(=O)NC(=S)Nc2ccc(N3CCCC3)cc2)cc1	CHX counter 16
CC(C)(C)OC(=O)NC(NC(=O)OCC1c2ccccc2-c2ccccc21)C(=O)O (configuration not stated)	none (no result: RE007 growth inh, Tb PYK inh, LmPK inhibitor)
CC1CCN(C(=O)c2cc3ccccc3c(=O)o2)CC1	Shiga toxin inh 43.8
Cc1cccc2nc(-c3cccc(NC(=O)Cc4ccccc4)c3)cn12	none
Cc1ccc(CC2CC(=O)N(c3ncccn3)C2=O)cc1 (configuration not stated)	none
CN(CCOc1ccccc1Cl)Cc1ccccc1	FBPA Giardia inh inconclusive, CHX counter 13 (no result: Shiga toxin inh)
OC(CNCc1ccccn1)c1ccccc1 (configuration not stated)	none
O=C(Nc1cccnc1)c1ccc(COc2ccccc2Cl)o1	none
O=C(OCc1ccco1)c1ccc2c(c1)N(Cc1cccc(F)c1)C(=O)c1ccccc1S2	none (no result: FBPA Giardia inh, RE007 growth inh, CHX counter, LmPK inhibitor, Shiga toxin inh)
NS(=O)(=O)c1ccc(CCNc2ccc(C(F)(F)F)cn2)cc1	none
COc1ccccc1CNS(=O)(=O)c1cc(Br)cc2c1N(C(=O)C1CC1)CC2	none (no result: FBPA Giardia inh, RE007 growth inh, CHX counter, LmPK inhibitor, Shiga toxin inh)
Cc1nn(-c2ccccc2)c(-n2cccc2)c1C(=O)NCCc1ccc(Cl)cc1	none (no result: FBPA Giardia inh, RE007 growth inh, CHX counter, LmPK inhibitor, Shiga toxin inh)
CN(C)c1ccc(C=C2C(=O)NC(=O)NC2=O)cc1	none (no result: FBPA Giardia inh, CHX counter, LmPK inhibitor, Shiga toxin inh)
C(=C\c1ccccc1)/CSc1nc2ncccc2[nH]1	CHX counter 25, Shiga toxin inh 53
O=C(NC1CCCC1)C1c2ccccc2OCC(=O)N1CCc1ccccc1 (configuration not stated)	none (no result: FBPA Giardia inh, CHX counter, LmPK inhibitor, Shiga toxin inh)
COc1ccc(C(=O)Nc2nc3ccccc3c(=O)[nH]2)cc1	CHX counter 44, Shiga toxin inh 82
Oc1ccc(C=NNc2ccccn2)c(O)c1	none (no result: FBPA Giardia inh, CHX counter, LmPK inhibitor, Shiga toxin inh)
CCn1c(O)c(/C=C2\C=Nc3ccccc32)sc1=O	CHX counter 34.4, Shiga toxin inh 78.2
CCc1ccc2oc(-c3cccc(NC(=O)C(C)(C)Oc4ccc(Br)cc4)c3)nc2c1	none (no result: FBPA Giardia inh, RE007 growth inh, CHX counter, LmPK inhibitor, Shiga toxin inh)
COc1ccc(/C=N/Nc2nccnc2Cl)cc1	RE007 growth inh inconclusive, Tb PYK inh inconclusive, CHX counter 36, LmPK inhibitor 7.1µM
O=C(NC12CC3CC(CC(C3)C1)C2)N(Cc1ccccc1)Cc1ccncc1	none
